A selection: hits, their analogues and other compounds. The true share with any hit is near 3.5%.
FBW7 act: FBW7 E3 ligase activators, primary screen, biochemical, AlphaScreen, human; F-box/WD repeat-containing protein 7 (Homo sapiens), Q969H0; AlphaScreen FBW7–phospho-cyclin E peptide binding, activator screen; normalized activity (activation), % at 26.1 µM; 0.13% of 650,000 active; AID 1259310, 2017; in the data active = normalized activity above about 1.9%;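 note: purified mutant Fbw7 with reduced substrate affinity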
GPR151 activ: activators of human GPR151, primary screen, cell-based, PathHunter beta-arrestin, luminescence | G-protein coupled receptor 151 (Homo sapiens), Q8TDV0 | PathHunter beta-arrestin GPR151 cells | activation, % at 11.2 µM | 1% of 650,000 active | AID 1508602, 2020; in the data active = activation above about 4.9%
MITF primary: MITF inhibitors, primary screen, biochemical, AlphaScreen, human. Microphthalmia-associated transcription factor (Homo sapiens), O75030. AlphaScreen MITF homodimerization, bead proximity signal. inhibition, % at 2.6 µM. 0.91% of 650,000 active; in the data active = inhibition above about 50%
TEAD-YAP inh: TEAD-YAP interaction inhibition, primary screen, TEAD-YAP interaction inhibitor project, luminescence, HEK-TIYL cells; TEAD-Gal4/YAP UAS-luciferase luminescence; AID 1259422, 2018; 1.4% of 640,000 active; inhibition, % at 9.12 µM; in the data active = inhibition above about 32%
GPR151 conf act: GPR151 activators, triplicate retest, confirmation, cell-based, PathHunter beta-arrestin, luminescence; shares compounds with GPR151 activ; GPR151 PathHunter beta-arrestin cells, 90 min; % of EA-reagent control over plate median; activation, % at 11.2 µM; 6,700 tested, under 10 active;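 active = mean percent activation across replicates above the confirmation screen cutoff of 4.91%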
GPR119 ag: GPR119 activators in beta-arrestin cells, counter-screen for GPR151 activator project, cell-based, PathHunter beta-arrestin, luminescence, triplicate | AID 1508611, 2020 | 0.3% of 6,700 active | activation, % at 11.2 µM | shares compounds with GPR151 activ | 90 min; 0 = compound-well median, 100 = enzyme-acceptor control;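 active = mean percent activation in the counterscreen above 29.09%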;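 note: counterscreen on off-target GPR119 to flag nonselective hits from the GPR151 activator screen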
Numbers stand for hits; – = inactive; · = no result given; ! = repeats disagree.

SMILES	FBW7 act	GPR151 activ	MITF primary	TEAD-YAP inh	GPR151 conf act	GPR119 ag
COc1ccc(CCNC(=O)c2cc(Cl)ccc2[N+](=O)[O-])cc1	–	5.1	–	–	–	–
O=C(NC1CCN(C(=O)NCc2ccccc2)CC1)c1cccc(F)c1	–	5.6	–	–	–	–
COc1ccc(Cl)cc1NC(=O)CCc1nnc2ccc(N3CCN(C)CC3)nn12	–	5.1	–	–	–	–
CN(CC(=O)NN)S(=O)(=O)c1ccc(Cl)cc1	–	6.3	–	–	–	–
CCOc1cccc(C2CC(c3ccc(Br)cc3)=NC(c3ccc(Cl)cc3)N2)c1O (configuration not stated)	–	–	–	–	·	·
CC(C)N(C)CCOC(=O)c1ccccc1I	–	–	–	–	·	·
CCCNC(=O)c1cncc(-c2ccc(C(=O)NC3CC3)cc2)c1	–	5.7	–	–	–	–
N#CC1=C(SCC(=O)Nc2ccccc2)NC(=O)CC1c1ccc(O)cc1 (configuration not stated)	–	–	–	–	·	·
COC(=O)COc1ccc(NC(=O)C(c2ccccc2)c2ccccc2)cc1	–	–	–	–	·	·
O=C(C(=O)N1CCN(Cc2ccc3c(c2)OCO3)CC1)N1CCN(Cc2ccc3c(c2)OCO3)CC1	–	–	–	–	·	·
Cc1ccc(-c2nc(C(N)=O)c3[nH]c(=O)n(CC4CCCO4)c3n2)cc1C (configuration not stated)	–	–	–	–	·	·
O=C(CSc1nnc(-c2cccnc2)o1)c1ccc(S(=O)(=O)N2CCCC2)cc1	–	–	–	–	·	·
CCOC(=O)C1=C(C)OC(N)=C(C#N)C1c1ccc(F)c(Br)c1 (configuration not stated)	–	9.6	–	–	–	–
CCOc1ccc(Br)cc1C(=O)N/N=C/c1ccc([N+](=O)[O-])cc1	–	7.3	–	–	–	–
C/C(=N\Nc1ccc(C(=O)O)cc1)c1cccc(Br)c1	–	–	–	–	·	·
COc1ccc2oc(=O)c(C(=O)N3CCCCC3C)cc2c1 (configuration not stated)	–	–	–	–	·	·
CCOC(=O)CSCC(=O)N1N=C(c2cccs2)CC1c1cccc(OC)c1OC (configuration not stated)	–	6.6	–	–	–	–
CCOC(=O)C1=C(O)/C(=C/c2ccc(N(C)C)cc2)N=C1C	–	12	–	–	–	–
COc1ccc(/C=C2/N=C(c3ccccc3)NC2=O)cc1	–	5.2	–	–	–	–
COC(=O)C1=C(C)NC2=C(C(=O)CCC2)C1c1cc([N+](=O)[O-])ccc1Cl (configuration not stated)	–	–	–	–	·	·
O=[N+]([O-])c1ccc(S(=O)(=O)N2CCN(S(=O)(=O)N3CCOCC3)CC2)cc1	–	–	–	–	·	·
C/C=C(\C)C(=O)N1CCC2(CC1)c1ccccc1[C@@H](NC(=O)c1ccccc1OC)[C@@H]2OC	–	–	–	–	·	·
COc1cc(NC(=O)Cc2nn(C)c(=O)c3ccccc23)cc(OC)c1OC	–	–	–	–	·	·
CCS(=O)(=O)n1nc(-c2ccccc2)nc1NCc1ccco1	–	12	–	–	–	–
CCC1CN(CCC(=O)NCc2ccncc2)Cc2cc(OC)ccc2O1 (configuration not stated)	–	–	–	–	·	·
SMILES	FBW7 act	GPR151 activ	MITF primary	TEAD-YAP inh	GPR151 conf act	GPR119 ag
CCOC(=O)CSc1nc2ccccc2c(=O)n1Cc1ccccc1OC	–	5.2	–	–	–	–
Cc1ccc(S(=O)(=O)NC(=O)N(C2CC2)C2CCN(C)CC2)cc1	–	–	–	–	·	·
CCOC(=O)C1=C(C)NC2=C(C(=O)CC(c3ccc(Cl)cc3)C2)C1c1cccc(OC)c1OC (configuration not stated)	–	20.9	–	–	–	–
Cc1nnc(SCc2ccc(F)cc2)[nH]c1=O	–	11	–	–	–	–
Cc1ncc(CO)c2cc(-c3nnc(Nc4ccccc4F)s3)c(=O)oc12	–	5.8	–	–	–	–
Cc1ccc(N2CC(NC(=O)NCc3ccco3)CC2=O)cc1C (configuration not stated)	–	5.8	–	–	–	–
Oc1ccc(CCNc2ccnc(Nc3ccc(C(F)(F)F)cc3)n2)cc1	–	–	–	–	·	·
